According to PubChem BioAssay (NCATS):
Values joined by “and” are separate entries in the source; they are usually repeats but may differ in a detail not shown here. Identical values can stand only once. Results filed as inconclusive are left out. Active and inactive are the calls of the source. Unless noted, the call rests on the fitted dose curve; in most records, active means well fitted curve in the direction sought with a large enough effect; inconclusive means small, poorly fitted or top-dose-only effect, or another doubt; inactive means no such curve, though single readings can be large; an effect the other way counts as inactive or inconclusive.

Tests used:
[1] = qHTS for differential inhibitors of proliferation of Plasmodium falciparum line 7G8 (AID 1815);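 further: parasite growth measured after three days of incubation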; further: potency means the concentration at half of the fitted maximal effect
[2] = qHTS for differential inhibitors of proliferation of Plasmodium falciparum line D10 (AID 1877);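 further: parasites grown with compound for 72 h before DNA staining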; further: potency means the concentration at half of the fitted maximal effect
[3] = target: Cytochrome P450 2D6 (Homo sapiens) (UniProt P10635); assay: qHTS Assay for Inhibitors and Substrates of Cytochrome P450 2D6 (AID 891); further: nearly all actives have a fitted effect of over 60% in size; further: potency means the concentration at half of the fitted maximal effect
How it was run: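 Human CYP2D6 (5 nM) with 30 uM Luciferin-ME EGE (at Km) in 100 mM KPO4, compound preincubated 10 min, then NADPH regeneration system for 60 min at room temperature. Luciferin read by luminescence; normalized to 1.43 uM quinidine.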

[4] = qHTS for differential inhibitors of proliferation of Plasmodium falciparum line W2 (AID 1883); conditions: Potency: Plasmodium falciparum W2 proliferation inhibition;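 further: parasites grown with compound for 72 h before lysis and staining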; further: potency means the concentration at half of the fitted maximal effect
[5] = Cell Viability - BJ (AID 421; calls by dose curve;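 further: potency means the concentration at half of the fitted maximal effect; cells exposed to compound for 40 hours at 37 °C before readout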); conditions: BJ fibroblast viability, qHTS
How it was run: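 Cytotoxicity as drop in intracellular ATP (CellTiter-Glo, 20 min RT) after 40 hr compound exposure of BJ fibroblasts at 37 °C. Titrations scaled between DMSO and 100 uM tamoxifen, Hill-fitted for AC50.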

[6] = Cell Viability - MRC5 (AID 434; calls by dose curve;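 further: potency means the concentration at half of the fitted maximal effect; potency reflects cytotoxicity seen as loss of intracellular ATP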); conditions: MRC5 lung fibroblast viability, qHTS
How it was run: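 MRC5 normal human lung fibroblasts (1500/well) were treated with compounds for 40 hr at 37 °C in complete medium, and viable cells were measured as intracellular ATP by CellTiter-Glo luminescence. AC50 came from Hill fits, normalized to DMSO and 100 uM tamoxifen.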

[7] = Cell Viability - NIH 3T3 (AID 541); conditions: NIH 3T3 cell viability, qHTS; activity change, negative = cytotoxicity: at 92.2 µM (top of the series);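 further: plate controls were DMSO alone for no effect and tamoxifen positive control for full effect; nearly all actives have a fitted effect of over 25% in size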
How it was run: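 Mouse NIH 3T3 fibroblasts, 1000 cells/well, rested 5 hr at 37 °C, then exposed to compound for 40 hr at 37 °C in complete medium. Viability read as intracellular ATP by CellTiter-Glo luminescence; AC50 from Hill-equation fits of concentration-response data.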

[8] = Cell Viability - Mesenchymal (AID 546);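 further: cells exposed to compound for 40 hours before reading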
How it was run: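 Normal human renal glomerulus-derived kidney mesenchymal cells, 1000 per well in complete medium, were treated with compounds for 40 hr at 37 °C. Viability was read as intracellular ATP by CellTiter-Glo luminescence; AC50 values came from Hill-equation fits of qHTS concentration-response data.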

[9] = Cellular Toxicity (caspase-3) Jurkat (AID 655); conditions: Jurkat caspase-3 activation, luminescence, DMSO = 0%, tamoxifen = 100%; at 92.2 µM (top of the series);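 further: cells exposed to compound for 16 h at 37 °C before reading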
How it was run: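 Caspase 3/7 activation is scored as increased luminescence in Jurkat cells cultured with compound for 16 hours in complete medium. AC50 values come from Hill fits of qHTS concentration-response data normalized to DMSO and 100 uM tamoxifen controls.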

[10] = Cellular Toxicity (caspase-3) SHSY5Y (AID 657)
How it was run: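 Cells plated and incubated 5 h at 37 °C, dosed over a concentration range, incubated 16 h, then given Caspase-Glo 3/7 reagent for 1 h at room temperature before luminescence reading. Staurosporine (10 uM) defined full stimulation.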

[11] = Cellular Toxicity (caspase-3) SK-N-SH (AID 661);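 further: 0% = DMSO basal and 100% = 10 µM staurosporine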
How it was run: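 Human SK-N-SH neuroblastoma cells, 1500/well, were exposed to compounds for 16 hours at 37 °C. Caspase-Glo 3/7 luminescence was normalized to DMSO (basal) and 10 uM staurosporine (100%), and AC50 came from a Hill fit.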

[12] = MultiTox-Fluor Cytotoxicity Assay - LYMP1-003 - Dead Cells (AID 961); further: nearly all actives have a fitted effect of over 70% in size; further: potency means the concentration at half of the fitted maximal effect
How it was run: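 Dead-cell protease release, detected as bis-AAF-R110 fluorescence at 485/520 nm, was measured in LYMP1-003 cells after 16 h compound treatment at 37 C. AC50 values came from Hill-modeled qHTS curves normalized to DMSO (0%) and 15 uM tetraoctylammonium bromide (100%).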

[13] = Cell Viability - LYMP2-003 (AID 965);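 further: cells exposed to compounds for 24 h before reading; nearly all actives have a fitted effect of over 50% in size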; further: potency means the concentration at half of the fitted maximal effect;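 on activity change, negative = cytotoxicity: 0% = DMSO only and full effect = 92 µM tetraoctylammonium bromide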
How it was run: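 Acute cytotoxicity is scored as a concentration-dependent drop in intracellular ATP, measured by luciferase luminescence in human lymphoblastoid cells treated for 24 hours at 37 C. AC50 values derive from Hill-equation modelling.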

[14] = Cell Viability - LYMP2-025 (AID 976); further: potency means the concentration at half of the fitted maximal effect;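 on activity change, negative = cytotoxicity: plate controls were DMSO only for no effect and tetraoctylammonium bromide control for full effect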
How it was run: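 Human lymphoblastoid LYMP2-025 cells, 2500/well, exposed 24 h at 37 C in complete medium in 1536-well qHTS. Viability as cellular ATP by CellTiter-Glo luminescence; AC50 from Hill fits of concentration-response data.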

[15] = Cell Viability - LYMP2-007 (AID 979);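 further: cells exposed to compound for 24 h before reading; nearly all actives have a fitted effect of over 60% in size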; further: potency means the concentration at half of the fitted maximal effect;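 on activity change, negative = cytotoxicity: 0% = DMSO only and the negative end = 92 µM tetraoctylammonium bromide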
How it was run: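 Human lymphoblastoid LYMP2-007 cells (2500/well) preincubated 5 h at 37 C, then treated 24 h at 37 C in complete medium. Viability by CellTiter-Glo ATP luminescence after 30 min at room temperature; AC50 from Hill fits.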

[16] = target: Retinoic acid receptor RXR-alpha (Homo sapiens) (UniProt P19793); assay: qHTS assay for small molecule antagonists of retinoid X receptor alpha signaling (AID 588546; active means well fitted inhibition curve with a large enough effect in the signal ratio, with a control signal flat, not every such curve was filed as active; the % refers to the signal ratio;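 further: cells stimulated with 9-cis-retinoic acid as agonist; on the % scale 0 is the no-effect control and ±100 the full control effect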); conditions: HEK293T RXRa-UAS-bla, beta-lactamase ratio, antagonist mode
How it was run: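 Beta-lactamase reporter inhibition, read as CCF4 fluorescence ratio (ex 405, em 460/530 nm) after 2 h at RT. HEK293T UAS-bla cells, 2500/well, were stimulated with 9-cis-RA at 500 or 100 nM final alongside test compound for 18 h at 37 C.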

[17] = qHTS assay for environmental chemicals that activate the Aryl hydrocarbon Receptor (AhR) signaling pathway (AID 651777); conditions: 1A2-DRE human hepatoma cells, luciferase, 24 h; activation: hits give high values; further: % of control where 0% means no effect; nearly all actives have a fitted effect of over 15% in size
How it was run: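 Quantitative HTS in stably transfected human liver-derived cells whose luciferase gene sits downstream of the CYP1A2 promoter and dioxin response element. After 24 hr exposure at 37 C, One-Glo luminescence was measured.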

[18] = qHTS assay for small molecule agonists of the antioxidant response element (ARE) signaling pathway measured by Nrf2-dependant transcriptional activity (AID 720636; active means well fitted curve in the direction sought with a large enough effect in the repeat runs; an effect the other way counts as inactive or inconclusive; further: % of control where 0% means no effect)
How it was run: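 Quantitative HTS format in HepG2 cells stably expressing an ARE-luciferase reporter; 16 hr compound treatment at 37 C, luciferase signal detected with ONE-Glo.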

[19] = qHTS assay for small molecule activators of the nuclear factor-kappa B (NF-kB) signaling pathway (AID 651749; active means well fitted activation curve with a large enough effect in the signal ratio; the % refers to the signal ratio; further: % of control where 0% means no effect); conditions: NF-kB-bla ME-180 cells, beta-lactamase FRET ratio, 16 h; activation: hits give high values
How it was run: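 Screening used 2,000 ME-180 reporter cells per well exposed to pinned compound (23 nL) or DMSO; after 16 hr at 37C, beta-lactamase expression under NF-kB control was assessed through FRET.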

[20] = qHTS assay for cell viability of the p53RE-bla HCT-116 cell line (AID 743292); further: on the % scale 0 is the no-effect control and ±100 the full control effect; nearly all actives have a fitted effect of over 55% in size
How it was run: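 Viability of compound-treated p53RE-bla HCT-116 cells is taken from ATP-dependent luciferase luminescence. Treatment lasts 16 h at 37 C after a 5 h settling period; detection follows 30 min at room temperature.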

Retinoic acid receptor RXR-alpha (Homo sapiens), sequence (P19793 whole entry, looked up): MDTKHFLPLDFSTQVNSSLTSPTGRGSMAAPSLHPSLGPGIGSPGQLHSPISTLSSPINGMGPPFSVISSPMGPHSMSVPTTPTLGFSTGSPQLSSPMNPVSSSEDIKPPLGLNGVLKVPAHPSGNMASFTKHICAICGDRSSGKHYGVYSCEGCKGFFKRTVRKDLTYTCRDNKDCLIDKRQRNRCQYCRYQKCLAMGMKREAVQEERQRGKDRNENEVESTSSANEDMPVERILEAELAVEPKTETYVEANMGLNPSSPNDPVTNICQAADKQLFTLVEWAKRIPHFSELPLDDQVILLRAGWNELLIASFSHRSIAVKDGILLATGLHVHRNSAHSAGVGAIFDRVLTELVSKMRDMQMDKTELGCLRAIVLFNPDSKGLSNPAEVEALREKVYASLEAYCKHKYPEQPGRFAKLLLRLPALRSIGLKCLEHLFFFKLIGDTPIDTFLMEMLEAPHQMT
Cytochrome P450 2D6 (Homo sapiens), sequence (P10635 whole entry, looked up): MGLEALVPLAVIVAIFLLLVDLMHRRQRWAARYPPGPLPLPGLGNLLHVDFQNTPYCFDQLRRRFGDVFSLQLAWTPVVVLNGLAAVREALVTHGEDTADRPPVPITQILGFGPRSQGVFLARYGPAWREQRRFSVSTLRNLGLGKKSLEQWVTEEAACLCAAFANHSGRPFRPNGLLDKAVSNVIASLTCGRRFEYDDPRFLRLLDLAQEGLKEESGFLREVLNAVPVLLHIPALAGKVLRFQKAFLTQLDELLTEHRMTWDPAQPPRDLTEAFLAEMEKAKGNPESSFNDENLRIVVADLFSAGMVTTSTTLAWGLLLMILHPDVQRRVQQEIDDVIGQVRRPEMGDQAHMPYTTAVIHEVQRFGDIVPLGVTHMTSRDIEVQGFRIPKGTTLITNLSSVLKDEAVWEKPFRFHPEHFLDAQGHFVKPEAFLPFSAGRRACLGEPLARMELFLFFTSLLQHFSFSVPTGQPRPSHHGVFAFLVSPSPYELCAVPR

C[C@]12CC[C@H](O)CC1=CCC1C2CC[C@]2(C)C(=O)CC[C@@H]12 (some centres undefined)
inactive: Potency [1] | Potency [2]

O=C(Oc1ccccc1)N1CCC2(CCCN(Cc3nccs3)C2)CC1
active: Potency [3] 5.01 µM

CCCC[N+]1(C)C2CC(OC(=O)C(CO)c3ccccc3)CC1C1OC12 (centres undefined)
inactive: Potency [1] | Potency [2]

COc1ccc(NC(=O)N2CC[C@@]3(CCCN(C(=O)Oc4ccccc4)C3)C2)cc1
active: Potency [3] 6.31 µM

O=C(OC1CCN(CCCl)CC1)C(c1ccccc1)c1ccccc1
active: Potency [1] 7.94 µM | Potency [2] 12.6 µM | Potency [4] 2.24 µM

CC(C)[C@@]1(NC(=O)[C@@H]2C[C@@H]3c4cccc5[nH]cc(c45)C[C@H]3N(C)C2)O[C@@]2(O)C3CCCN3C(=O)[C@H](Cc3ccccc3)N2C1=O (some centres undefined)
active: Potency [1] 0.316 µM | Potency [2] 2.24 µM | Potency [4] 0.891 µM

C[N+]1(C)C2CC(OC(=O)C(CO)c3ccccc3)CC1C1OC12 (centres undefined)
inactive: Potency [1] | Potency [2] | Potency [4]

C#CCN(C)C(C)Cc1ccccc1 (centres undefined)
inactive: Potency [1] | Potency [2] | Potency [4]

CCCN(C/C=C\I)[C@@H]1CCc2ccc(O)cc2C1
active: Potency [3] 0.0158 µM

CCCN1CCc2cccc3c2C1Cc1ccc(O)c(O)c1-3 (centres undefined)
active: Potency [1] 2.24 µM | Potency [2] 2.51 µM | Potency [4] 2 µM

CC(C)C[C@H]1C(=O)N2CCCC2[C@]2(O)O[C@](NC(=O)[C@@H]3C=C4c5cccc6[nH]c(Br)c(c56)C[C@H]4N(C)C3)(C(C)C)C(=O)N12 (some centres undefined)
active: Potency [1] 0.891 µM | Potency [2] 2.51 µM | Potency [4] 1.26 µM

ClC1=C(Cl)C2(Cl)C3C4C=CC(C4)C3C1(Cl)C2(Cl)Cl (centres undefined)
active: Potency [12] 39.8 µM | Potency [13] 31.6 µM | Potency [14] 50.1 µM
inactive: Potency [5] > 92 µM | Potency [6] > 92 µM | activity change, negative = cytotoxicity [7] -10.7% | outcome [8] | caspase-3 activation [9] 6.54% | outcome [10] | outcome [11] | Potency [15] | max response [16] -13.5% | activation [17] 0.192% | outcome [18]

c1ccc(N=Nc2ccccc2)cc1
active: caspase-3 activation [9] 92% | Potency [15] 31.6 µM
inactive: Potency [5] > 92 µM | Potency [6] > 92 µM | activity change, negative = cytotoxicity [7] -2.38% | outcome [8] | outcome [10] | outcome [11] | Potency [12] | Potency [13] | Potency [14] | max response [16] -1.15% and 2.93% | activation [19] -0.765% and -3.19% | activation [17] -0.472% and 1.23% | outcome [18] | Potency [20]

COc1cc(C=C(C#N)C#N)cc(O)c1O
active: Potency [4] 10 µM

C=CCN1CC[C@@]2(C)c3cc(O)ccc3CC1[C@@H]2C
active: Potency [1] 7.94 µM | Potency [2] 12.6 µM | Potency [4] 6.31 µM

CCNc1nc(Cl)nc(NC(C)C)n1
inactive: Potency [5] > 92 µM | Potency [6] > 92 µM | activity change, negative = cytotoxicity [7] -18.4% | outcome [8] | caspase-3 activation [9] 0.071% | outcome [10] | outcome [11] | Potency [12] | Potency [13] | Potency [14] | Potency [15] | max response [16] -16% and 6.8% | activation [19] -0.0541% and -0.0593% | activation [17] -0.785% and 0.245% | outcome [18] | Potency [20]

CCCN1CCC[C@@H]2Cc3n[nH]cc3C[C@H]21
inactive: Potency [2]

C=CCc1ccc2c(c1)OCO2
inactive: Potency [5] > 92 µM | Potency [6] > 92 µM | activity change, negative = cytotoxicity [7] -6.05% | outcome [8] | caspase-3 activation [9] 1.31% | outcome [10] | outcome [11] | Potency [12] | Potency [13] | Potency [14] | Potency [15] | max response [16] 33.4% | activation [19] -0.401% | outcome [18] | Potency [20]

CNCC[C@@H](Oc1ccc(C(F)(F)F)cc1)c1ccccc1
active: Potency [4] 4.47 µM

COC(=O)NC(=S)Nc1ccccc1NC(=S)NC(=O)OC
inactive: Potency [5] > 92 µM | Potency [6] > 92 µM | activity change, negative = cytotoxicity [7] -30% | outcome [8] | caspase-3 activation [9] 2.97% | outcome [10] | outcome [11] | Potency [12] | Potency [13] | Potency [14] | Potency [15] | max response [16] -8.67% and 3.08% | activation [19] 0.272% and -1.52% | activation [17] 11.9% and 4.33% | outcome [18] | Potency [20]

CCN1C[C@]2(C)CC[C@H](O)[C@@]34[C@@H]5C[C@@H]6[C@@H](OC)C[C@@](O)(C5[C@H]6O)[C@@H](C[C@@H]23)[C@@H]14
inactive: Potency [1] | Potency [2]

COc1ccc2c(c1O)-c1c(OC)c(OC)cc3c1[C@H](C2)N(C)CC3
inactive: Potency [3]

O=S1OCC2C(CO1)C1(Cl)C(Cl)=C(Cl)C2(Cl)C1(Cl)Cl (centres undefined)
inactive: Potency [5] > 92 µM | Potency [6] > 92 µM | activity change, negative = cytotoxicity [7] -20.5% | outcome [8] | caspase-3 activation [9] 10.8% | Potency [14] | Potency [15] | max response [16] -29.4% | activation [19] 1.74% | activation [17] -0.06% | outcome [18] | Potency [20]

NCC#Cc1ccccc1
active: Potency [4] 12.6 µM
inactive: Potency [2]

O=C(O)COc1ccc(Cl)cc1Cl
inactive: Potency [5] > 92 µM | Potency [6] > 92 µM | activity change, negative = cytotoxicity [7] -11.4% and -12.3% | outcome [8] | caspase-3 activation [9] -0.262% and -0.585% | outcome [10] | outcome [11] | Potency [12] | Potency [13] | Potency [14] | Potency [15] | max response [16] -3.05% [middle of 4 runs] | outcome [18] | Potency [20]
